This note sets out measurements from PubChem BioAssay (NCATS).

SMILES strings stand for the structures. Results filed as inconclusive are left out. A call without a number means that no potency is given here. Activity calls are given as the source filed them. Calls come from the whole dose curve.

Chain of Nucleoprotein (Lymphocytic choriomeningitis virus (strain Armstrong)) (P09992 whole entry, looked up): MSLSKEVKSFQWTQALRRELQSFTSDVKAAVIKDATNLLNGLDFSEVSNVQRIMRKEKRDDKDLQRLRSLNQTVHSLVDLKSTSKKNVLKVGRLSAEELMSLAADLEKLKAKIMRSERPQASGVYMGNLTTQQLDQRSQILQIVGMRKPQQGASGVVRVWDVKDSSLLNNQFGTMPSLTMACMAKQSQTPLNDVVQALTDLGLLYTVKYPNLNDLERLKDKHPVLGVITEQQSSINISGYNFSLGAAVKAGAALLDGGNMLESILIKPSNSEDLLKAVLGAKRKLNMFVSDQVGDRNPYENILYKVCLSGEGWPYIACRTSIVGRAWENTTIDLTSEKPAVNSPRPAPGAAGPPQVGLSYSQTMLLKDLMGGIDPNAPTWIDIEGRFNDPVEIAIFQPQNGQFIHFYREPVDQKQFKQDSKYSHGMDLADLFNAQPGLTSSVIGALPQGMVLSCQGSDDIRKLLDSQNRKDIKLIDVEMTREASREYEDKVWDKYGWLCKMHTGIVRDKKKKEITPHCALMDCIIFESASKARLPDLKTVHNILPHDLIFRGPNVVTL

The experiment has as its target Nucleoprotein (Lymphocytic choriomeningitis virus (strain Armstrong)) (UniProt P09992). Briefly: qHTS for Inhibitors of the Functional Ribonucleoprotein Complex (vRNP) of Lymphocytic Choriomeningitis Arenaviruses (LCMV): LCMV Primary Screen - GLuc reporter signal (AID 1347086). Note: nearly all actives have a fitted effect of over 70% in size. Conditions: LCMV minigenome vRNP cell assay, Gaussia luciferase reporter; series mostly up to 57.5 µM. On the technique in general: In qHTS, concentration-response curves come from the screen itself.
Turning to `O=C(CS)Nc1ccccc1`, the Potency entry is “inactive”.

Consider `O=C(O)CN(CCOCCOCCN(CC(=O)O)CC(=O)O)CC(=O)O`, for which the Potency entry is “inactive”. On to `O=C(O)c1cn(-c2ccc(F)cc2)c2cc(N3CCNCC3)c(F)cc2c1=O`, for which the Potency result is “inactive”. Still for that read-out and setting: the entry for `Clc1ccccc1C(c1ccccc1)(c1ccccc1)n1ccnc1` is “inactive”; for `CCOC(=O)c1ccc(C#Cc2ccc3c(c2)C(C)(C)CCS3)nc1` it is “inactive”; for `COC(=O)C1=C(C)NC(COC(N)=O)=C(C(=O)OC(C)C)C1c1cccc(Cl)c1Cl` (centres undefined) it is “inactive”. Take `CC1(C)CO[C@@H](CC(=O)O)CN1`: the Potency result is “inactive”.

Turning to `CC(C)(C)C(=O)OCOC(=O)[C@@H]1N2C(=O)[C@@H](NC(=O)[C@H](N)c3ccccc3)[C@H]2SC1(C)C`, the Potency entry was “inactive”. Same read-out and setting: the entry for `Clc1ccc2c(c1)CCc1cccnc1C2=C1CCNCC1` is “inactive”; for `COc1ccc2[nH]c(S(=O)Cc3ncc(C)c(OC)c3C)nc2n1` (centres undefined) it is “inactive”.

For the molecule `CNC[C@H](O)c1ccc(O)c(O)c1`, the Potency entry was “inactive”. Take `CCN(CC)CCOC(=O)C1(c2ccccc2)CCCC1`: the Potency result was “inactive”. On the same count and under the same terms, then `CC(=O)c1ccc2c(c1)N(CCCN(C)C)c1ccccc1S2`, with “inactive”. Same read-out and setting: then `CN(C)CCOc1ccccc1Cc1ccccc1`, with “inactive”; and `O=Cc1ccc(O)c(O)c1O`, with “inactive”; and `CC(=O)Oc1ccc2c(c1)CC[C@@H]1[C@@H]2CC[C@]2(C)[C@@H](O)CC[C@@H]12`, with “inactive”. As to `CCC(C(=O)OCCN1CCOC(c2ccccc2)C1C)c1ccccc1` (centres undefined), the Potency entry is “inactive”.

`NC[C@H]1O[C@H](O[C@H]2[C@H](O)[C@@H](O[C@H]3O[C@H](CO)[C@@H](O)[C@H](N)[C@H]3O)[C@H](N)C[C@@H]2N)[C@H](N)[C@@H](O)[C@@H]1O`: the Potency result is “inactive”.

Take `COc1cc(NS(=O)(=O)c2ccc(N)cc2)nc(OC)n1`: the Potency entry was “inactive”.

Take `N[C@@H](Cc1ccc(O)cc1)C(=O)O`: the activity change, negative = inhibition is 16.2% [at 11.5 µM] (inactive). As for `Cc1cn([C@H]2C[C@H](F)[C@@H](CO)O2)c(=O)[nH]c1=O`, the Potency result was “inactive”.

Regarding `COc1cc(C(=S)N2CCOCC2)ccc1O`, the Potency entry is “inactive”.

For the molecule `CSc1ccc(C(=O)c2[nH]c(=O)[nH]c2C)cc1`, the Potency entry is “inactive”. Consider `C[C@@H]1C[C@H]2[C@@H]3CCC4=CC(=O)C=C[C@]4(C)[C@@]3(Cl)[C@@H](O)C[C@]2(C)[C@@]1(OC(=O)c1ccco1)C(=O)CCl`, for which the Potency result was “inactive”.

On to `COCCc1ccc(OCC2CO2)cc1` (centres undefined), for which the Potency entry is “inactive”. On the same count and under the same terms, then `CN1CCCC(n2nc(Cc3ccc(Cl)cc3)c3ccccc3c2=O)CC1` (centres undefined), with “inactive”. Consider `CN1CCC(=C2c3ccccc3CCc3sccc32)CC1`, for which the Potency entry was “inactive”. In the case of `CCOc1cc(N)c(Cl)cc1C(=O)NCC1CN(Cc2ccc(F)cc2)CCO1` (centres undefined), the Potency entry is “inactive”. Regarding `CCc1oc2ccccc2c1C(=O)c1cc(Br)c(O)c(Br)c1`, the Potency result was “inactive”. The same measure, in the same setting: then `Nc1c(NC/C=C\COc2cc(CN3CCCCC3)ccn2)c(=O)c1=O`, with “inactive”; and `C=CCOc1cc(Cl)ccc1C(=O)NCCN(CC)CC`, with “inactive”. Same read-out and setting: the entry for `C=CCc1cc(OC)c(O)c(C(=O)NCCO)c1` is “inactive”. On the same count and under the same terms, the entry for `CCn1c(=O)c2c(nc(C=Cc3ccc(OC)c(OC)c3)n2C)n(CC)c1=O` is “inactive”; for `CCCc1cc(C(N)=S)ccn1` it is “inactive”.

`Oc1cc(O)c2c(c1)O[C@H](c1ccc(O)c(O)c1)[C@H](O)C2`: the Potency result is “inactive”. On the same count and under the same terms, the entry for `CC1=C(C)C(=O)C(CCCCC#CCCCC#CCO)=C(C)C1=O` is “inactive”; for `O=C(NN1CCCC1)NS(=O)(=O)c1ccc(Cl)cc1` it is “inactive”; for `CC(=O)N(CC(O)CN(C(C)=O)c1c(I)c(C(=O)NCC(O)CO)c(I)c(C(=O)NCC(O)CO)c1I)c1c(I)c(C(=O)NCC(O)CO)c(I)c(C(=O)NCC(O)CO)c1I` (centres undefined) it is “inactive”. Same read-out and setting: the entry for `CNc1c2c(nn1C)CCCC2` is “inactive”.
